About 2,000 (36%) of roughly 5,500 compounds were called active. Another 18% or so got no clear call; they are omitted. Rule as the data show it: active = normalized growth mostly below about 0.91 (no sharp cut-off); inconclusive = no clear call, values can overlap the other calls; inactive = mostly above about 0.92. The list shows a part of the results.
Assay: chemical genetic growth profiling, strain panel (AID 1159580);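 also: tested at 20 µM; growth read once vehicle control cultures reached saturation at 30 °C; 1 = growth at the plate median or of vehicle wells; lower values mean less growth of the strain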
Details: S. cerevisiae deletion strains, growth OD
[1] = locus YAL013W, strain DEP1, stronger effect = lower value
[2] = locus YAL040C, strain CLN3, stronger effect = lower value
[3] = locus YCL061C, strain MRC1 (second series), stronger effect = lower value
[4] = locus YDR363W, strain ESC2, stronger effect = lower value
[5] = locus YER002W, strain NOP16, stronger effect = lower value
[6] = locus YJR075W, strain HOC1, stronger effect = lower value
[7] = locus YMR307W, strain GAS1, stronger effect = lower value
[8] = locus YNL128W, strain TEP1, stronger effect = lower value
[9] = locus YNL175C, strain NOP13, stronger effect = lower value
[10] = locus YNL197C, strain WHI3, stronger effect = lower value
[11] = locus YNL224C, strain SQS1, stronger effect = lower value
[12] = locus YOR083W, strain WHI5 (second series), stronger effect = lower value
[13] = locus YPL055C, strain LGE1, stronger effect = lower value
[14] = locus YPL241C, strain CIN2, stronger effect = lower value

Measured: normalized growth

C[C@]12CC[C@H]3[C@@H](CCC4C[C@H](O)CC[C@@]43C)[C@@H]1CC[C@@H]2O (stereo partly specified)
inactive: [1] 0.946 | [2] 1.02 | [3] 1 | [4] 0.987 | [5] 1 | [6] 1.06 | locus YMR263W, strain SAP30, stronger effect = lower value 1.03 | [7] 0.977 | [8] 1.03 | [9] 1.02 | [10] 0.964 | [11] 1.01 | locus YNL322C, strain KRE1, stronger effect = lower value 1.02 | [12] 0.966 | [13] 1.03 | [14] 1.03

C[C@]12CCC3C(CC[C@H]4C[C@H](O)CC[C@]34C)C1CC[C@@H]2C(=O)CO (stereo partly specified)
inactive: [1] 1.02 | [2] 1.08 | [3] 1.01 | locus YDR150W, strain NUM1, stronger effect = lower value 1.03 | [4] 1.02 | [5] 1.02 | [6] 1.06 | [7] 0.939 | [8] 1.02 | [9] 1.04 | [10] 1.02 | [11] 0.995 | [12] 1.01 | [13] 1.03 | [14] 1.03

— PubChem BioAssay AID1159580 (chemical genetic matrix, 2015)
